Test results published in PubChem BioAssay (NCI).
About 79,000 compounds went through this panel and 15% of them were active in at least one assay; those are over-represented in the sample as a whole. Values without a mark were called inactive. Calls of active or inactive are those of the source. No stated cut-off is given here; in the data, active means growth inhibition above about 70%; inactive means the rest.

Key:
[1] = NCI Yeast Anticancer Drug Screen. Data for the rad50 strain (AID 155);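 further: 0% = growth of vehicle-only cultures of the same strain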; settings: S. cerevisiae rad50 strain growth inhibition; at 50.0 µM; stronger effect = higher value
How it was run: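 Growth of the mutant yeast was measured after compound exposure and referenced to vehicle-treated cultures.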

[2] = NCI Yeast Anticancer Drug Screen. Data for the mec2-1 strain (AID 157); settings: S. cerevisiae mec2-1 strain, at 50.0 µM, stronger effect = higher value
How it was run: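 Growth inhibition is read against vehicle-treated controls after compound exposure of the mec2-1 yeast strain, which is defective in DNA damage repair or cell cycle control.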

[3] = NCI Yeast Anticancer Drug Screen. Data for the sgs1 mgt1 strain (AID 161);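 further: 0% = growth of cultures given vehicle only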; settings: S. cerevisiae sgs1 mgt1 strain, at 50.0 µM, stronger effect = higher value
How it was run: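 This yeast growth screen uses a strain with defined DNA-repair lesions; compound-treated growth is compared with vehicle-treated growth.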

[4] = NCI Yeast Anticancer Drug Screen. Data for the cln2 rad14 strain (AID 165);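 further: 0% = growth equal to vehicle treated cultures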; settings: S. cerevisiae cln2 rad14 strain, at 50.0 µM, stronger effect = higher value
How it was run: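 Growth inhibition, relative to vehicle-treated controls, is the read-out. The test organism is a yeast strain with defined genetic alterations, cln2 rad14.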

[5] = NCI Yeast Anticancer Drug Screen. Data for the bub3 strain (AID 167); settings: S. cerevisiae bub3 mutant strain, at 50.0 µM, stronger effect = higher value
How it was run: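 Whole-cell yeast assay. The mutant strain was incubated with compounds, and growth inhibition was determined by comparison with vehicle-treated cells.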

[6] = NCI Yeast Anticancer Drug Screen. Data for the mlh1 rad18 strain (AID 175); settings: S. cerevisiae mlh1 rad18 strain growth inhibition; at 50.0 µM; stronger effect = higher value
How it was run: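 Cells of a genetically altered yeast strain, deficient in DNA damage repair, were treated with compound. Their growth was then compared with that of vehicle-treated cultures to give inhibition.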

| Compound | growth inhibition [1] | growth inhibition [2] | growth inhibition [3] | growth inhibition [4] | growth inhibition [5] | growth inhibition [6] |
| --- | --- | --- | --- | --- | --- | --- |
| O=[N+]([O-])c1ccc(C2ON2C2CCCCC2)cc1 (configuration not stated) | -0.75% | -2.55% | 18.7% | -22.3% | -10.8% | 5.3% |
| COc1ccc(C[C@@H]2Cc3cc(OC)c(OC)cc3CN2C)cc1 | 27.4% | 4.6% | 19.6% | 5.65% | 10.9% | 21.4% |
| O=C(O)C(Br)C(Br)C(=O)Nc1cccc2ccccc12 (configuration not stated) | 98.8% (active) | 99.1% (active) | 99.2% (active) | 99.2% (active) | 98.9% (active) | 98.8% (active) |
| CC1(C)CC([NH-])(C(=O)O)CC(C)(C)N1O.CC1(C)CC([NH-])(C(=O)O)CC(C)(C)N1O.[Pt+2] | -5.65% | -8.75% | -6.5% | -45.6% | -1.05% | -23.8% |
| CC(C)S(=O)(=O)/C=C(\I)c1ccccc1 | 3.7% | 8.7% | -11.2% | 6.9% | 33.2% | -11.4% |
| C=CCC(=S)NCCc1c[nH]c2ccccc12 | -12.2% | 2.4% | -5.5% | 2.55% | 11.8% | -18.9% |
| CCCC1CC(=O)NC(=O)C1C(=O)OC(C)(C)C (configuration not stated) | -13.1% | -0.2% | -8.65% | 11% | 9.85% | -47.4% |
| CC(C)N(C(=O)C12C3C4C1C1C2C3C41C(=O)C(C)(C)C)C(C)C (configuration not stated) | 43% | 28.9% | 52% | 61% | 41% | 50.8% |
| O=[N+]([O-])c1ccc(N=N/C(=N\Nc2ccccc2)c2nc3ccccc3[nH]2)c([N+](=O)[O-])c1 | 7.45% | -5.2% | -7.35% | 19.6% | -4.35% | 15.2% |
| CCn1c(=O)ccc2ccc(N(CCO)CCO)nc21 | -19.9% | 8.3% | -0.15% | -3.6% | -9% | 10.1% |
| OCC1OC(OC2CCCCC2)C(O)C(O)C1O (configuration not stated) | -1.45% | 51.5% | 21.9% | -5.05% | 24.6% | 32.8% |
| NS(=O)(=O)c1ccc(N2C(=O)C(=O)N(c3ccccc3)C2=S)cc1 | -15.8% | -11.9% | -16.2% | -39.4% | -3.75% | -20.5% |
| COc1cccc(-n2cnc3c(=O)[nH]cnc32)c1 | -18.7% | -13.3% | -10.9% | -34.9% | -5.65% | -40% |
| ClC(Cc1ccccc1)(c1ccccc1)c1ccccc1 | -26.6% | 13.5% | -0.8% | -26.9% | 13.8% | -3.6% |
| C/C(=C\c1ccccc1)c1ccccc1 | -47.8% | 1.9% | -3.75% | -30.4% | 2.1% | 8.45% |
| O=C1N2CCCSC2=NC1(c1ccccc1)c1ccccc1 | -7.15% | 0.7% | 1.75% | 11.2% | 13.2% | -0.05% |
| O=c1/c(=C/c2ccccc2F)sc2nc3ccccc3n12 | -2.85% | -11.3% | 12.2% | 29% | 21.1% | 12.3% |
| NC(=S)N/N=C/c1cc(=O)c2cc(Cl)ccc2o1 | -0.05% | 11.8% | 42.3% | 45.8% | 7.95% | 55% |
| N#C/C(=C1\OC(N)=C(c2ccc(Cl)cc2)C1=O)c1ccc(Cl)cc1 | 2.9% | -8.45% | 6.8% | 18.4% | 2.15% | 9.2% |
| CC1(CO)COC(c2ccccc2)=N1 (configuration not stated) | 4.65% | 2.85% | 4.55% | -8.9% | -1.3% | 0.75% |
| Cc1ccc(C)c2c(CC(=O)O)c[nH]c12 | -4.35% | -11.2% | -5.9% | -15.6% | 6.05% | -2.5% |

| Compound | growth inhibition [1] | growth inhibition [2] | growth inhibition [3] | growth inhibition [4] | growth inhibition [5] | growth inhibition [6] |
| --- | --- | --- | --- | --- | --- | --- |
| Nc1ccn(C2OC(CO)C(O)C2Br)c(=O)n1 (configuration not stated) | 3.9% | 8.75% | 14.2% | -12% | -10.1% | 14.1% |
| CN1C(=O)C2CSCN2C1=S (configuration not stated) | -38% | -7.7% | -5.4% | -12.3% | -13.6% | 5.1% |
| O=c1[nH]c2c([N+](=O)[O-])cc(Cl)cc2nc1/C=C(\O)c1ccncc1 | 42.5% | 8.75% | 42.6% | 9.45% | 18.3% | 51.4% |
| CCOc1ccc(/C=C2\C=Nc3ccccc32)cc1 | -3.75% | -10.8% | 3.2% | 6.7% | 16.1% | -5.4% |
| Cn1c(C(=O)NN)cc2cc(OCc3ccccc3)ccc21 | 30.1% | 5.75% | 7.2% | 4.55% | 13.2% | 2.4% |
| CC(C)C(C(=O)O)N(CC1(O)OCC(O)C(O)C1O)N=O (configuration not stated) | -0.2% | -18.4% | -2.85% | 0.1% | -11.1% | -12.9% |
| CCN1CCC(O)(c2ccc(Oc3ccc(F)cc3)cc2)C(C(=O)c2ccc(Oc3ccc(F)cc3)cc2)C1 (configuration not stated) | 20.1% | 2.9% | 14.6% | 5.95% | 5.65% | 29.9% |
| Cc1n[nH]c(=S)n1NC=O | -12.3% | -6.3% | -4.7% | -20.2% | -4.95% | -15.8% |
| N#CC(C(=O)C(=O)Nc1cccc(Cl)c1)c1ccccc1 (configuration not stated) | -4.55% | -6.9% | -19% | -89.1% | -11.8% | -4.2% |
| CCCS(CCC)=NS(=O)(=O)c1ccc(C)cc1 | -6.75% | -0.7% | 0.6% | -0.8% | 11.6% | -9.65% |
| O=C(CCl)N1C(=O)NC(c2ccc(Cl)cc2)(c2ccc(Cl)cc2)C1=O | 6.9% | 12% | 8.9% | -4.8% | -29% | -3.9% |
| CC(C)=C1OC(=O)C1(C)C | -5.75% | 15.7% | 1.5% | 17.4% | 5.5% | -12.6% |
| CC(C)CC(=O)Cc1nc2n(c1O)C(=N)N=N2 | -35.5% | -15.9% | -14.2% | -40.7% | -11.8% | -20.1% |
| CC1(C)OC2C(O1)[C@H]1OC(C(Cl)(Cl)Cl)=N[C@H]1C(I)[C@H]2N1C(=O)c2ccccc2C1=O (some centres not stated) | 0.25% | -45.9% | -5.15% | -52.6% | -5.9% | 3.55% |
| COc1ccc2nccc(CO)c2c1 | 4.95% | -3.4% | -0.8% | -33.2% | 5.7% | 0.75% |
| CC(=O)Nc1ccc(C2C(C(=O)Nc3ccccc3)=C(C)NC(C)=C2C(=O)Nc2ccccc2)cc1 | 17.1% | -2.6% | 12.7% | 11.2% | 32.5% | -2.2% |
| NC(Cc1ccc(O)c(O)c1)P(=O)(O)O (configuration not stated) | -72.8% | -38% | -35.7% | -5.75% | -0.1% | -27.8% |
| NNC(=O)C(=O)N/N=C1\CCC(=O)CC1C(=O)CCC(=O)Nc1ccc(Cl)cc1 (configuration not stated) | 10.3% | 1.05% | -16.6% | -9.35% | -0.8% | -17.5% |
| CCOC(=O)N1CCN(Cc2cc(=O)n3ccc(C)cc3n2)CC1 | 21.8% | 2.8% | 3.7% | 12.5% | 17.4% | 22.1% |
| COC(=O)C1=C(C)N(NC(=O)c2ccccc2)C(C)(O)C12CCOC2=O (configuration not stated) | 1.25% | -8.35% | 5.85% | -53% | -9.65% | -5.15% |
| O=C(O)c1cccc2ccc3cccc(C(=O)O)c3c12 | -5.35% | -6.05% | -0.45% | -74.8% | 2% | -17.2% |
